Among the test systems are T-47D breast; BT-549 breast; MDA-MB-435 melanoma; SW-620 colon; MCF7 breast; HCT-116 colon; HCC-2998 colon; KM12 colon.
Common to all, as to test: NCI-60 one-dose screen, 48 h (100 = growth as untreated, 0 = no growth, -100 = all killed)
What all share (settings): 10 µM unless noted

The panel holds about 83,000 compounds, 20% with a hit somewhere; the sample as a whole holds those more often.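 Results are percent growth after 48 hours of single-concentration exposure. 100 means growth as in untreated cells, lower positive values show inhibition; negative values down to -100 show cell death.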 A number with no mark means an inactive call. Activity calls are given as the source filed them. How the source made its calls: active means growth percent below 10; inactive means the rest.

Take `Cn1cc(-c2csc(-c3c[nH]c4ccccc34)n2)c2cnccc21`: the growth is -3.84% (active) in the assay on T-47D breast; 78.7% in the assay on BT-549 breast; -72.5% (active) in the assay on MDA-MB-435 melanoma; -48% (active) in the assay on SW-620 colon; 16.7% with MCF7 breast; -59.7% (active) with HCT-116 colon. Besides, the growth is 87% in the assay on HCC-2998 colon and 22.8% in the assay on KM12 colon.
On to `CCOC(=O)C#Cc1c(C(=O)OCC)nnn1Cc1ccc([N+](=O)[O-])cc1`, for which the growth in the assay with T-47D breast was 23.8%; in the assay with BT-549 breast, 80.2%; with MDA-MB-435 melanoma it was 75.2%; with SW-620 colon, -40.5% (active); in the assay with MCF7 breast it was 6.62% (active); with HCT-116 colon, 43.4%. The growth in the assay on HCC-2998 colon was 81.1%; in the assay with KM12 colon, 92%.
With `Nc1c(C(=O)Nc2ccncc2)sc2nc3c(cc12)C(O)CCC3` (stereo not given), the growth with T-47D breast is 74.3%; in the assay with BT-549 breast it was 113%; with MDA-MB-435 melanoma, 101%; in the assay with SW-620 colon, 99.7%; in the assay with MCF7 breast it was 93.8%; in the assay on HCT-116 colon, 83.4%. Moreover, the growth with HCC-2998 colon is 96.7%; with KM12 colon it was 109%.
Regarding `COc1ccc(Nc2ncc(Br)c(NCCCNC(=O)C3CCCC3)n2)cc1`, the growth in the assay with T-47D breast is 77.5%; with BT-549 breast, 40.4%; in the assay on MDA-MB-435 melanoma it was 63%; with SW-620 colon, 41.2%; with MCF7 breast, 41.8%; in the assay with HCT-116 colon, 23.6%. For the same molecule, the growth was 69.7% in the assay on HCC-2998 colon and 23% in the assay on KM12 colon.
For `CS(=O)(=O)Nc1cc(-c2ccc3ncnc(Nc4ccc5c(cnn5Cc5cccc(F)c5)c4)c3c2)cnc1Cl`, the growth in the assay on T-47D breast was -24.6% (active); in the assay with BT-549 breast, -13.5% (active); in the assay on MDA-MB-435 melanoma it was 8.98% (active); with SW-620 colon, 18.4%; in the assay on MCF7 breast it was 0.881% (active); with HCT-116 colon it was 4.08% (active). Besides, the growth with HCC-2998 colon is 2.5% (active); in the assay with KM12 colon it was 13.9%.
For the molecule `O=C(CN1C(=O)NC2NC(=O)NC21)N/N=C/c1ccccc1[N+](=O)[O-]` (stereo not given), the growth in the assay on T-47D breast is 104%; in the assay with BT-549 breast, 97.9%; in the assay with MDA-MB-435 melanoma, 104%; with SW-620 colon, 105%; with MCF7 breast it was 85.1%; with HCT-116 colon, 107%. Further, the figures for the growth in the assay with HCC-2998 colon and with KM12 colon were 118% and 104%, respectively.
In the case of `CCCCCCCCCc1ccc(OCCOCCOCCOCCOCCOCCOCCOCCOCCO)cc1`, the growth is 116% in the assay on T-47D breast; -9.07% (active) with BT-549 breast; 7.48% (active) in the assay on MDA-MB-435 melanoma; 19.1% with SW-620 colon; 10.9% in the assay with MCF7 breast; 11% with HCT-116 colon. The growth is 23.3% in the assay on HCC-2998 colon and 13.3% with KM12 colon.
Consider `COCCn1cc(-c2csc(-c3cn(C)c4ccc(Br)cc34)n2)c2cccnc21`, for which the growth with T-47D breast is 17.6%; in the assay on BT-549 breast, 64.6%; with MDA-MB-435 melanoma, 61.2%; in the assay with SW-620 colon, 21.9%; in the assay on MCF7 breast it was 50.2%; in the assay with HCT-116 colon, 49.2%. The growth with HCC-2998 colon is 25.7%; in the assay with KM12 colon it was 23.8%.
Take `COc1ccc2c(c1)CC[C@H](O)/C2=C/c1cc(OC)c(OC)c(OC)c1`: the growth in the assay on T-47D breast is 51.9%; with BT-549 breast it was 4.02% (active); in the assay on MDA-MB-435 melanoma, -54.4% (active); in the assay on SW-620 colon, 21.1%; in the assay on MCF7 breast, 16%; in the assay with HCT-116 colon, 2.27% (active). Also, the growth with HCC-2998 colon is 22.1%; in the assay on KM12 colon, 10.8%.
Consider `C=C1C(=O)O[C@H]2[C@H]1CC/C(COC(=O)c1cc3ccccc3s1)=C\CC[C@@]1(C)O[C@@H]21`, for which the growth is -50.2% (active) in the assay on T-47D breast; -59% (active) with BT-549 breast; -71% (active) in the assay with MDA-MB-435 melanoma; -67.4% (active) in the assay with SW-620 colon; -41.9% (active) in the assay on MCF7 breast; -83.8% (active) with HCT-116 colon. Moreover, the growth with HCC-2998 colon is -76.6% (active); in the assay on KM12 colon, -59.7% (active).
On to `O=C(Nc1ccccc1)Nc1ncnc2c1ncn2-c1ccc(Cl)cc1`, for which the growth in the assay with T-47D breast was 63.8%; in the assay with BT-549 breast, 102%; with MDA-MB-435 melanoma it was 92.1%; with SW-620 colon it was 97.7%; in the assay on MCF7 breast, 82.5%; in the assay with HCT-116 colon, 36.6%. In addition, the growth in the assay with HCC-2998 colon was 105%; in the assay with KM12 colon, 87.1%.
On to `Nc1cnc(C(=O)NNc2nc3cc(F)ccc3n3cccc23)cn1`, for which the growth with T-47D breast was 35.5%; in the assay on BT-549 breast it was 52.9%; in the assay on MDA-MB-435 melanoma, 38.9%; in the assay on SW-620 colon, 36%; in the assay with MCF7 breast, 16.6%; in the assay with HCT-116 colon it was 36%. In addition, the growth was 48.4% in the assay on HCC-2998 colon and 24.7% in the assay with KM12 colon.
Regarding `C=CCc1c(O)c(C(=O)/C=C/c2ccccc2)c(OC)c2ccoc12`, the growth was 41.3% in the assay on T-47D breast; 34.3% with BT-549 breast; 26.4% in the assay with MDA-MB-435 melanoma; 39.9% in the assay on SW-620 colon; 16.1% in the assay on MCF7 breast; 22.9% in the assay with HCT-116 colon. Also, the growth was 50.4% in the assay on HCC-2998 colon and 45.2% with KM12 colon.
As to `Cc1ccc(/C=C2\COc3ccc(O)cc3C2=O)cc1`, the growth in the assay with T-47D breast was 88.9%; in the assay on BT-549 breast, 79.1%; in the assay with MDA-MB-435 melanoma, 75.8%; with SW-620 colon, 47.9%; in the assay on MCF7 breast it was 12.8%; with HCT-116 colon it was 59.5%. The growth in the assay on HCC-2998 colon was 112%; in the assay on KM12 colon it was 46.6%.
For `COc1cc(-c2nccc3[nH]c(-c4ccc5cc[nH]c5c4)nc23)cc(OC)c1OC`, the growth was 30.5% in the assay with T-47D breast; 18.4% with BT-549 breast; 5.17% (active) with MDA-MB-435 melanoma; -15.6% (active) in the assay on SW-620 colon; 2.12% (active) in the assay with MCF7 breast; 4.37% (active) in the assay on HCT-116 colon. Further, the growth is -19.2% (active) in the assay with HCC-2998 colon and 3.62% (active) with KM12 colon.

The values above are taken from PubChem BioAssay (NCI).
